Data on eleven compounds can be found in PubChem BioAssay (NCATS).

Inconclusive results are not listed. For part of these data: Results with a measured potency or affinity are listed apart. The source made the active and inactive calls. Unless noted, how the calls were made is not given here.

For assay [1] the following is noted: Ebola virus entry assay, green fluorescence channel.
For assay [2] the following is noted: Ebola virus entry assay, blue channel fluorescence.
For assay [3] the following is noted: Ebola virus entry assay, green channel fluorescence.
The conditions of assay [4]: Ebola virus entry assay, reporter ratio channel; Channel type: primary.
The conditions of assay [5]: Ebola virus entry assay, blue channel (ratio component).
Assay [6] is described as follows: qHTS assay for measurement of the activity of small molecule inhibitors on Zika virus induced Caspase-3 activity in human iPSC derived neural progenitor cells (hNPCs) (AID 1224857; active means well fitted inhibition curve with a large enough effect; further: % of control where 0% means no effect; nearly all actives have a fitted effect of over 65% in size). The conditions noted are these: hNPCs ZIKV-induced caspase-3/7, Caspase-Glo luminescence, 6 h; series mostly up to 45.7 µM. In outline:
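Human iPSC-derived neural progenitor cells pretreated 1 hr with compounds, then infected with Zika virus (2 FFU/cell) for 6 hours at 37 C. Caspase-3/7 measured by Caspase-Glo luminescence; % inhibition calculated from induction scaled to uninfected (0%) and infected (100%) wells.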
(In general: qHTS replaces the single test concentration by a dilution series.)

Assay [7] in a line: qHTS assay for measurement of the activity of small molecule inhibitors on Zika virus induced Caspase-3 activity in human astrocytoma cells (AID 1224859; active means well fitted inhibition curve with a large enough effect;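 further: plate controls were ZIKV-infected untreated cells for no effect and uninfected cells for full effect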). The conditions noted are these: SNB-19 ZIKV-induced caspase-3/7, luminescence, 6 h; series mostly up to 45.7 µM. In a few lines: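 SNB-19 astrocytoma cells, 250/well, pretreated 1 h with compounds, then Zika virus at 2 FFU/cell for 6 h at 37 C; Caspase-Glo 3/7 luminescence after 30 min; percent inhibition normalised to uninfected and infected controls.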

The nature of assay [8]: qHTS profiling of the MIPE4 collection as inhibitors of Plasmodium falciparum (3D7) proliferation (AID 743344).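 Further: scaled between DMSO vehicle wells and 0.29 µM artemisinin as full inhibition.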 Particulars: P. falciparum 3D7 in erythrocytes, SYBR Green DNA fluorescence, 72 h; at 28.5 µM (top of the series). In a few lines: (§1)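 Erythrocytes infected with P. falciparum (0.3% parasitemia, 2.5% hematocrit) incubated with compounds 72 h at 37 C, 5% CO2. Lysis with saponin/Triton buffer containing SYBR Green I, overnight at room temperature in the dark; DNA fluorescence (485/535 nm) normalised to 0.29 uM artemisinin and DMSO.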

Assay [9] in a line: qHTS profiling of the MIPE4 collection as inhibitors of Plasmodium falciparum (DD2) proliferation (AID 743345). Particulars: P. falciparum Dd2 in erythrocytes, SYBR Green DNA, 72 h; at 28.5 µM (top of the series). In outline: as §1
A short description of assay [10]: qHTS profiling of the MIPE4 collection as inhibitors of Plasmodium falciparum (DD2) proliferation (Rep 2) (AID 743346). Particulars: P. falciparum Dd2 in erythrocytes, SYBR Green DNA, 72 h; at 28.5 µM (top of the series). In outline:
as §1

Assay [11] is described as follows: qHTS profiling of the MIPE4 collection as inhibitors of Plasmodium falciparum (HB3) proliferation (AID 743347).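 Further: plate controls were DMSO vehicle wells for no effect and artemisinin wells for full effect.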 Particulars: P. falciparum HB3 in erythrocytes, SYBR Green DNA, 72 h; at 28.5 µM (top of the series). In outline:
as §1

The nature of assay [12]: High-throughput drug toxicity screening in the BPDCN cell line Gen2.2 (AID 1224824).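 Further: cells exposed to compounds for 48 h before reading.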 The conditions noted are these: Gen2.2 BPDCN cells; at 45.8 µM (top of the series). In outline:
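Gen2.2 cells, 500 per well in phenol red-free RPMI with 10% FBS, exposed to compounds 48 h at 37 C, 5% CO2; viability by CellTiter-Glo luminescence. Percent activity scaled to DMSO (100%) and 9.2 uM bortezomib final (0%).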

Assay [13] in a line: High-throughput drug toxicity screening in the BPDCN cell line Cal-1 (AID 1224825). Particulars: Cal-1 BPDCN cell viability, qHTS; at 45.8 µM (top of the series). In outline:
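Exponentially growing Cal-1 cells, 500 per well in phenol red-free RPMI with 10% FBS, were exposed to compounds for 48 h at 37 °C, 5% CO2. Viability was read by CellTiter-Glo luminescence and normalised to DMSO (100%) and 9.2 uM bortezomib (0%).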

Assay [14] in a line: qHTS Screen of the MIPE 4.0 Collection Against Ewings Sarcoma (TC71) (AID 1259253; active means well fitted inhibition curve with a large enough effect; further: nearly all actives have a fitted effect of over 40% in size; further: potency means the concentration at half of the fitted maximal effect). Particulars: TC71 Ewing sarcoma viability, CellTiter-Glo, 48 h; series mostly up to 45.8 µM. In a few lines:
(§2)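 Compound titrations go onto adherent log-phase cells 4 h after seeding, incubate 48 h at 37C, then CellTiter-Glo luminescence reports viability relative to DMSO and cell-free controls.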

The conditions of assay [15]: Ebola virus entry assay, ratio channel.
A short description of assay [16]: qHTS Screen of the MIPE 4.0 Collection Against Ewings Sarcoma (RDES) (AID 1259252; active means well fitted inhibition curve with a large enough effect; further: potency means the concentration at half of the fitted maximal effect; nearly all actives have a fitted effect of over 35% in size). The conditions noted are these: RD-ES Ewing sarcoma viability, CellTiter-Glo, 48 h; series mostly up to 45.8 µM. In a few lines: as §2
Assay [17] in a line: qHTS Screen of the MIPE 4.0 Collection Against Ewings Sarcoma (EW8) (AID 1259255; active means well fitted inhibition curve with a large enough effect; further: nearly all actives have a fitted effect of over 35% in size; further: potency means the concentration at half of the fitted maximal effect;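 on viability: 100% = DMSO-treated cells and 0% = medium-only wells without cells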). Particulars: EW8 Ewing sarcoma viability, CellTiter-Glo, 48 h; series mostly up to 45.8 µM. In outline: as §2
Wherever efficacy is given: 0% is about no effect.

Turning to `O=c1n(Cl)c(=O)n(Cl)c(=O)n1Cl`, the efficacy in assay [1] was -11.8% (inactive). In addition, the outcome in [2], in [3], in assay [4], in assay [5] and in assay [7] was inactive. In addition, in assay [6], the Potency entry is “inactive”.
Regarding `CCOC(=O)c1cncn1C(C)c1ccccc1` (stereo not drawn), the efficacy in [1] is 19.1% (inactive). For the same compound, the result in assay [2], in [3], in [4], in assay [5] and in assay [7] was inactive. Further, the Potency result in assay [6] was “inactive”.
In [8], `COC(=O)C1=CCCN(C)C1` yielded a parasite growth, % of DMSO control of 75.8%. The compound also gave a parasite growth remaining, % of DMSO control (lower = more inhibition) in assay [9] of 98.7%. In addition, the parasite growth, % of control (lower = inhibition) in [10] was found to be 47.2%. Besides, the growth, % of control in assay [11] turned out to be 93%. The efficacy in assay [1] was 26.3% (inactive). For the same compound, the compound was classed as inactive in assay [2], in assay [3], in assay [4], in assay [5] and in assay [7]. Besides, the cell viability, % of control (lower = more cytotoxic) in assay [12] was determined as 166%. For the same compound, in assay [13], the viability (% of control) was found to be 129%. Besides, the Potency result in assay [6] and in assay [14] was “inactive” each time.
As for `COP(=S)(OC)Oc1ccc(Sc2ccc(OP(=S)(OC)OC)cc2)cc1`, the efficacy in assay [1] was 20.5% (inactive). Besides, the outcome in [2], in assay [3], in [4], in assay [5] and in assay [7] was inactive. In addition, the Potency entry in assay [6] is “inactive”.
For `OC[C@@H](O)[C@H](O)[C@H](O)[C@@H](O)CO`, in [1], the efficacy is -17.3% (inactive). For the same compound, the call in assay [2], in [3], in assay [4] and in assay [5] was inactive.
One may read the AC50 as the concentration giving half of the maximal activity seen. Take `CCN(CC)CCOC(=O)C(C)(c1ccccc1)c1ccccc1`: in assay [1], the efficacy is 52.6% (inactive). Also, the AC50 was 8.91 µM (active) in [2], 10 µM (active) in assay [15] and 10 µM (active) in assay [4]. For the same compound, the call in assay [7] was inactive.
Take `C[C@@H]1C[C@@H]([C@H](O)CC2CC(=O)NC(=O)C2)C(=O)[C@@H](C)C1`: in assay [8], the parasite growth, % of DMSO control was found to be 5.16%. The parasite growth remaining, % of DMSO control (lower = more inhibition) in assay [9] was 6.36%. Also, in [10], the parasite growth, % of control (lower = inhibition) came out at 6.94%. Further, the growth, % of control in [11] turned out to be 5.04%. Also, in assay [1], the efficacy is -17.6% (inactive). For the same compound, the call in [2], in assay [4], in [5] and in assay [7] was inactive. For the same compound, in assay [12], the cell viability, % of control (lower = more cytotoxic) was determined as 19.5%. Besides, in assay [13], the viability (% of control) is 10.9%. Besides, the Potency result in assay [6] is “inactive”. The Potency in [16] is 0.418 µM (active); in assay [14], 0.235 µM (active); in [17] it was 0.148 µM (active).
Regarding `Clc1ccc(CO/N=C(\Cn2ccnc2)c2ccc(Cl)cc2Cl)c(Cl)c1`, in [1], the efficacy is -155% (inactive). Besides, the AC50 in assay [2] was 28.2 µM (active); in assay [4], 31.6 µM (active). In addition, the result in assay [15] and in assay [7] was inactive.
For `CC(C)NCC(O)c1ccc(N)c(C#N)c1` (stereo not drawn), in assay [1], the efficacy is -19.3% (inactive). Moreover, the result in assay [2], in assay [3], in assay [4], in assay [5] and in [7] was inactive. Also, the Potency entry in assay [6] is “inactive”.
For the compound `COP(=O)(OC)C(O)C(Cl)(Cl)Cl` (stereo not drawn), the efficacy in [1] is -51.3% (inactive). The result in assay [2], in assay [4], in [5] and in [7] was inactive. In addition, the Potency result in [6] was “inactive”.
On to `COc1ccc(C(=O)N2CCCC2=O)cc1`, for which the parasite growth, % of DMSO control in [8] came out at 90.2%. This compound yielded a parasite growth remaining, % of DMSO control (lower = more inhibition) in [9] of 19.7%. Moreover, in assay [10], the parasite growth, % of control (lower = inhibition) was found to be 128%. Also, the growth, % of control in [11] worked out at 103%. The efficacy in assay [1] was -13.7% (inactive). Besides, the call in [2], in assay [3], in [4], in [5] and in assay [7] was inactive. The cell viability, % of control (lower = more cytotoxic) in assay [12] was determined as 46.4%. For the same compound, the viability (% of control) in [13] is 41.6%. Further, the Potency entry in assay [6], in assay [14] and in assay [17] was “inactive” throughout.
